Screening data as filed in PubChem.
beta cell repl = inducers of MIN6 beta-cell proliferation, primary screen, ATP luminescence, uHTS; MIN6 cells proliferation, ATPlite luminescence, 48 h; cells starved in 0.2% serum; 100% = growth in 10% serum; proliferation, % at 10 µM; 0.29% of 330,000 active;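 active = compounds whose signal lies at least 3.5 SD above the mean of all wells on their plate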
OPRM1-OPRD1 inv = inverse agonists of MOR-DOR heterodimerization, primary screen, cell-based, luminescence; inhibition, % at 9.3 µM; Mu-type opioid receptor (Homo sapiens) + Delta-type opioid receptor (Homo sapiens), …; 0.21% of 340,000 active; cell-based MOR-DOR heterodimer luminescence, inverse agonism; in the data active = inhibition above about 22%, passing the limit was not always enough
p-CIP stab down = p/CIP-EGFP fusion destabilizers, primary screen, fluorescence, F442A cells; AID 1984, 2009; decrease of EGFP signal, % at 10 µM; Q05BA5; 16 h; 0.01% of 290,000 active;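 active = EGFP signal decrease of at least 30% at 10 µM or well 3 SD below plate mean, unless failing retest; inactive = the rest, including hits failing retest or dose response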
OPRM1-OPRD1 ag = agonists of OPRM1-OPRD1 heterodimerization, primary screen, cell-based, luminescence. Mu-type opioid receptor (Homo sapiens) + Delta-type opioid receptor (Homo sapiens), …. cells. activation, % at 9.3 µM. 0.3% of 340,000 active. AID 504326, 2011; in the data active = activation above about 18%
HTR5A ag ctr = HTR5A agonists in luminescence cell assay, primary screen, counter-screen for OPRM1-OPRD1 heterodimer agonist project, full-deck HTS. cell-based. activation, % at 9.3 µM. 0.61% of 340,000 active. AID 504692, 2011; in the data active = activation mostly above about 9.5%, no sharp cut-off; inactive = mostly below about 7.6%
HTR5A inv ag = HTR5A inverse agonists in luminescence cell assay, primary screen, counter-screen for OPRM1-OPRD1 heterodimer inverse agonist project, full-deck HTS; HTR5A cell line, inverse agonism; 5-hydroxytryptamine receptor 5A (Homo sapiens), P47898; 0.083% of 340,000 active; inhibition, % at 9.3 µM; in the data active = inhibition mostly above about 23%, no sharp cut-off; inactive = mostly below about 18%
Of the large screens only hits and unclear results are named; the others gave an inactive call. In the library only some 1.4% were active in any assay of this set; here they are far more common.

O=C(NC(C(=O)O)c1ccccc1)c1ccc(S(=O)(=O)N2CCOCC2)cc1 (stereo unspecified)	HTR5A ag ctr 12.0
Cc1ccc(NC(=O)COC(=O)C2CC2(Cl)Cl)cc1C (stereo unspecified)	HTR5A ag ctr 9.0
CSCCC(NC(=O)c1ccc(Cl)cc1Cl)C(=O)NNC(=O)c1ccncc1 (stereo unspecified)	none (no result: p-CIP stab down)
O=C1NC(=Nc2ccccc2)c2c1cccc2[N+](=O)[O-]	beta cell repl 0.0
Cc1cnc(C(=O)OCC(=O)N2c3ccccc3CC2C)cn1 (stereo unspecified)	none
C[N+](C)(C)CCC(=O)N1C/C(=C/c2ccccc2)C(=O)/C(=C\c2ccccc2)C1	none (no result: beta cell repl, p-CIP stab down)
Cc1cccc(N2CCN(S(=O)(=O)c3ccc4c(c3)NC(=O)CS4)CC2)c1C	HTR5A ag ctr 11.8
Cc1ccccc1/C(N)=N/OC(=O)c1cccs1	HTR5A ag ctr 11.6
Cc1nn(-c2ccccc2)c(Cl)c1CN(C(=O)CCl)c1cccc2ccccc12	OPRM1-OPRD1 ag 52, HTR5A ag ctr 40
CNC(=S)N(Cc1cc2cc(OC)c(OC)cc2[nH]c1=O)C1CCCC1	HTR5A ag ctr 13
C=C(C1=CCN(S(=O)(=O)C(C)(C)C)[C@@H]1CCO)c1ccccc1	none (no result: beta cell repl, p-CIP stab down)
CCN1CCN(Cc2ccc(NC(=O)c3cc(NC(=O)c4cnn(-c5ccccc5)c4N)cc(OC)c3)cc2C(F)(F)F)CC1	HTR5A ag ctr 12
CCOc1ccc(NC(=O)CN2C(=O)NC3(CCCCCC3)C2=O)cc1	none (no result: p-CIP stab down)
Cc1ccc(-c2cc(C(=O)Nc3cc(C)ccc3C)[nH]n2)c(O)c1	none
CC(C)NCC(O)COc1ccc(Br)cc1 (stereo unspecified)	HTR5A ag ctr 12
C#CCOc1ccc(/C=C2/C(=O)NN(c3ccc(F)cc3)C2=O)cc1OC	none
[O-][N+](=C(c1ccccc1)c1ccccc1)c1ccccc1	none (no result: beta cell repl, p-CIP stab down)
O=C(NCc1ccco1)C(c1cccs1)N(Cc1ccccc1)C(=O)Cn1nnc2ccccc21 (stereo unspecified)	none
CCOc1cc(C(c2c(C)[nH][nH]c2=O)c2c(C)[nH][nH]c2=O)ccc1OCc1ccc([N+](=O)[O-])cc1	HTR5A ag ctr 11.5
CCOc1ccc(S(=O)(=O)N2CCCCC2)cc1NS(=O)(=O)c1cccs1	none (no result: p-CIP stab down)
Cc1ccc(N(CC(=O)NCC2CCCO2)S(=O)(=O)c2ccccc2)c(C)c1 (stereo unspecified)	HTR5A ag ctr 14.0
CN(C)C(CNC(=O)c1ccc(S(=O)(=O)Nc2ccccc2F)cc1)c1ccccc1 (stereo unspecified)	none
Cc1ccc(C)n1-c1sc2c(c1C#N)CCC(C)C2 (stereo unspecified)	HTR5A ag ctr 12.6
CC(=O)Nc1ccc(Oc2cnc3ccccc3n2)cc1	none
COc1ccc(CN(C)C(=O)c2cccc(NC(=O)CC3SC(N4CCCCC4)=NC3=O)c2)c(OC)c1 (stereo unspecified)	HTR5A ag ctr 11 (no result: beta cell repl, p-CIP stab down)
O=C(CSc1cccc[n+]1[O-])c1ccc(Cl)s1	HTR5A ag ctr 12.8
COc1ccc(C(C(=O)NC2CCCCC2)N(C(=O)CCl)c2ccc(OC)cc2)cc1 (stereo unspecified)	OPRM1-OPRD1 ag 65.1, HTR5A ag ctr 49.6
NCc1cc2c3c(c1)CCCN3CCC2	none
N#CN1CCC(NS(=O)(=O)c2ccc(C(F)(F)F)cc2)CC1	none (no result: p-CIP stab down)
COc1cc(/C=N\NC(=O)c2ccc(-c3ccccc3)cc2)ccc1OCC(N)=O	OPRM1-OPRD1 ag 19.9, HTR5A ag ctr 10.7
CCOC(=O)c1c(NC(=O)CSc2n[nH]c(-c3ccco3)n2)sc(C)c1C	none
CC(=O)c1sc2nc(SCC(=O)NCCc3ccccc3)[nH]c(=O)c2c1C	HTR5A ag ctr 12.8
CCN(C[C@H]1N[C@@](Cc2ccccc2)(C(=O)OC)[C@H]2C(=O)N(C)C(=O)[C@@H]12)C(=O)NC(C)C	none (no result: p-CIP stab down)
COC(=O)c1cccc(NC(=O)CCNC(=O)c2ccco2)c1	HTR5A ag ctr 13.2
